Where “and” joins values, the source holds several entries; their conditions need not be identical. Equal entries are not always repeated.
tested on: anti-desmoglein-3 scFv antibody binding to human DSG3; assay: inhibitors of anti-DSG3 scFv binding to DSG3, pilot screen, biochemical, validation compound set, bead-based, flow cytometry (AID 588368); conditions: Protein G beads, DSG3-Fc, scFv-GFP binding, at 10 µM, active compounds read low;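 active = binding below the plate cutoff, the plate median minus 3 SD, with a reading above zero; inconclusive = below the plate cutoff but reading exactly zero; inactive = the rest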;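 note: signal is the median channel fluorescence of bead-bound GFP antibody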

Binding (% of control), inactive:
S=C(NCCOCCOCCNC(=S)Nc1ccccc1)Nc1ccccc1 99.9%, Cc1ccc(CN2CCN(Cc3cn[nH]c3C3CCCCC3)CC2CCO)cc1 (centres undefined) 103%, OCCC1CN(Cc2ccccc2-c2ccco2)CCN1C1CCCC1 (centres undefined) 101%, COc1ccc2oc(-c3ccco3)cc(=O)c2c1 100%, Nc1nc2c(nc(SCc3ccccc3Br)n2C2OC(CO)C(O)C2O)c(=O)[nH]1 (centres undefined) 90.9%, O=C(CCC(=O)NCCO)NCCO 100%, Cc1cc(=O)[nH]c(=S)[nH]1 104%, CN(C)C(=O)Oc1cccc([N+](C)(C)C)c1 106% and 97.8%, COc1cc(/C=C/C(=O)O)cc(S(=O)(=O)NCCCO)c1OC 96.6%, COC(=O)c1sccc1NC(=O)Nc1ccccc1F 103%, CC1(C)C(=O)OC(/C=C\c2ccccc2)C(C)(C)C1=O (centres undefined) 97.3%, O=C(/C=C/c1ccc(F)cc1)NC(=S)N1CCCCC1c1cccnc1 (centres undefined) 104%, COc1cc2c(cc1OC)C1(CCCC1)CNC2c1cccc([N+](=O)[O-])c1 (centres undefined) 99.1%, O=C(NCCO)c1ccc(Cl)c(Cl)c1 104%, N#C/C(=C\c1ccc(O)c(O)c1)C(=O)NCCCc1ccccc1 103%, CSCC[C@H](NC(=O)OC(C)(C)C)C(=O)N1CCC(C(=O)N[C@@H](C)C(=O)O)CC1 103%, Cc1cc(-c2nn(-c3ccccc3F)cc2CN2CCCC(O)C2)c(C)s1 (centres undefined) 103%, COCCCNc1nc2c([nH]1)c(=O)[nH]c(=O)n2C 98.5%, CC(C)Oc1ccc2c(=O)c(-c3ccccc3)coc2c1 101%, O=C(Nc1cccc(Oc2c(F)c(F)c(F)c(F)c2F)c1)N1C[C@@H]2C[C@@H](C1)c1cccc(=O)n1C2 88%, CCCCC[C@H](O)/C=C/C1=C(CCCCCCC(=O)O)C(=O)CC1 101%, CC(=O)OC[C@H]1O[C@@H](Sc2cccc3cccnc23)[C@H](OC(C)=O)[C@@H](OC(C)=O)[C@H]1OC(C)=O 104%, COc1cc(OC)cc(C(C)=O)c1 81.3%, Nc1ccc2nc(Cc3ccccc3)[nH]c2c1 98%, COc1ccc2c(c1)[N+](C)(C)C(C)(C)C=C2C 95.6%, COc1ccc(CCN(C)Cc2nc(Cc3ccc(OC)c(OC)c3)no2)cc1OC 98.8%, N=c1c[n+](N2CCOCC2)[n-]o1 95.1%, CCCc1cc(=O)[nH]c(=S)[nH]1 101%, COC(=O)c1ccccc1NC(=O)c1ccc(COc2ccc3c(c2)CCC3)cc1 98.9%, CC1(C)Cc2ccccc2-c2nc(-c3ccccc3)oc(=O)c21 98.8%, Cc1cc(=O)oc2c(CN(C)Cc3ccccc3)c(O)ccc12 97.4%, CC1=NN(c2ccccc2)C(=O)C1 101%, CCOc1ccc2ccccc2c1C(=O)N[C@@H]1C(=O)N2[C@@H]1SC(C)(C)[C@@H]2C(=O)O 95.5%, O=C1CC2(CCCC2)CC(=O)N1CCCCN1CCN(c2ncccn2)CC1 101%, Cc1ccc(C2=NOC(=O)/C2=C\C=C\c2ccccc2)cc1 105%, COc1ccc2c3c([nH]c2c1)C1(NCC3)C(=O)Nc2ccccc21 (centres undefined) 97.6%, CC1(C)S[C@@H]2[C@H](NC(=O)Cc3ccccc3)C(=O)N2[C@H]1C(=O)O 99.7%, COc1cc2cc(C(=O)O)[nH]c2c(OC)c1OC 98.7%, Clc1cc(-c2ccc(/C=N/n3cnnc3)o2)ccc1Br 98.8%

From PubChem BioAssay
